Potency and cell number change data for 45 molecules are collected here from PubChem BioAssay AID2685 (National Center for Advancing Translational Sciences (NCATS), 2010).

SMILES strings stand for the structures. Out of some 320,000 compounds screened, about 2,100 (0.66%) were called active. About 53% were inconclusive and are not listed. Calls come from the whole dose curve; as a rule, active = well fitted inhibition curve with a large enough effect in the signal ratio, with a control signal flat (not every such curve was filed as active); inconclusive = small, poorly fitted or top-dose-only effect, or effect the other way, or a change in a side signal; inactive = flat fitted curve, though single readings scatter; the % refers to the signal ratio. The list comes from a sample in which actives are over-represented; it also holds similar structures and randomly drawn compounds.
Potency is the fitted concentration of half-maximal effect.

The test in a line: qHTS Assay for Lipid Storage Modulators in Drosophila S3 Cells.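 For cell number change: cells counted by Cell Tracker Red CMTPX staining in the red channel.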 To be noted: BODIPY lipid droplet fluorescence, 18-24 h, cells fed with added oleic acid; cell number change: measured here: cell count max response; series mostly up to 46.1 µM. The method, boiled down:
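Drosophila S3 cells loaded with oleic acid (400 uM, as added) and compounds at several concentrations; lipid droplets imaged by 488-nm laser-scanning cytometry, 500–530 nm intensity and object ratio to cell channel. Percent activity normalized to 20 uM Triacsin C.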
In general terms: Quantitative high-throughput screening tests each substance at several concentrations.
As for `CCOC(=O)C(C)(C)N(Cc1ccc(C)cc1)S(=O)(=O)c1ccc(Cl)c([N+](=O)[O-])c1`, the Potency result was “inactive” and the cell number change is -25.3%.
As to `O=c1[nH]c(=O)n(Cc2ccc(Oc3ccccc3)cc2)cc1Br`, the Potency was 18.4 µM (active) and the cell number change is 18.3%.
`O=C(Nc1ccccc1)OC(CN1CCCCC1)C(F)(F)F` (stereo unspecified): the Potency entry is “inactive” and the cell number change is -2.34%.
Taken in the same sequence, the figures for `Cc1c(C(=O)N(Cc2ccccc2)C2CCS(=O)(=O)C2)oc2ccccc12` (stereo unspecified) were “inactive” and 19%.
Consider `COc1cc(S(=O)(=O)N2CCOCC2)ccc1NC(=O)COC(=O)c1ccccn1`, for which the Potency result was “inactive” and the cell number change was 9.96%.
With `Cc1cc(NC(=O)c2cccc(F)c2)no1`, the Potency entry is “inactive” and the cell number change turned out to be 9.9%.
Regarding `Cc1cc(OC(C)C(=O)NCC(O)c2ccccc2)c2c(C)cc(=O)oc2c1` (stereo unspecified), the Potency entry was “inactive” and the cell number change was 6.57%.
The like results for `Cc1nc2ccccc2c(=O)n1/N=C/c1ccccc1O` were, in that order, “inactive” and 14.5%.
`O=C(NCCc1ccccc1)C1CCN(C(=O)Nc2ccccc2)CC1`: the Potency entry was “inactive” and the cell number change came out at -33.1%.
The like results for `CCOc1ccccc1NC(=O)C1CCCN(S(=O)(=O)c2ccc(-n3cnnn3)cc2)C1` (stereo unspecified) were, in that order, “inactive” and 20.5%.
Taken in the same sequence, the figures for `Cc1ccc(CS(=O)(=O)CC(C)(O)c2ccccc2)cc1` (stereo unspecified) were “inactive” and 15.3%.
Taken in the same sequence, the figures for `CCN(C(=O)c1cc2c(=O)n3cccc(C)c3nc2n1CCCOC)C1CCCCC1` were 23.1 µM (active) and 8.25%.
As to `O=C(CSc1ncn[nH]1)c1ccc(OC(F)F)cc1`, the Potency result was “inactive” and the cell number change is 6.27%.
Turning to `Cc1ccc(C(=O)NCCNC(=O)c2ccco2)cc1C`, the Potency result is “inactive” and the cell number change worked out at 19.6%.
For `CN(C)S(=O)(=O)N1CCN(C(=O)c2ccccc2Cl)CC1`, the Potency result was “inactive”.
With `CN(C)c1ccc(CN(C(=O)c2cccs2)C2CCS(=O)(=O)C2)cc1` (stereo unspecified), the Potency result was “inactive” and the cell number change is 15.9%.
`CC(=O)c1nn(-c2ccc(Cl)cc2)c(=O)[nH]c1=O`: the Potency result is “inactive”.
For `O=C(CNc1ccc(Br)cc1)c1ccccc1`, the Potency result was “inactive” and the cell number change is -10.1%.
Taken in the same sequence, the figures for `O=C(Nc1ccccc1C(=O)OC1CCOC1=O)c1ccco1` (stereo unspecified) were “inactive” and 2.86%.
The like results for `Cc1ccccc1OC(=O)CCC(=O)OCCCC(F)(F)C(F)(F)F` were, in that order, 29.1 µM (active) and 10.2%.
On to `COc1ccc2c(C)cc(N3CCOCC3)nc2c1`, for which the Potency was 4.61 µM (active) and the cell number change was -8.65%.
Turning to `NC(=O)c1nsc(C(=O)N(Cc2ccco2)C(C(=O)NCc2ccc(F)cc2)c2ccc(O)cc2)c1N` (stereo unspecified), the Potency entry is “inactive”.
As for `CC(=O)N1c2ccc(S(=O)(=O)N3CCCC3)cc2CC1C(=O)NCc1ccc(N(C)C)cc1` (stereo unspecified), the Potency entry is “inactive” and the cell number change stood at 12.7%.
In the case of `CCOC(=O)c1sc(=S)n(-c2ccccc2)c1N`, the Potency result is “inactive” and the cell number change came to -17.5%.
Consider `CCOc1ccc(-n2cc(-c3ccccc3)c3c(SC(C)C(=O)OC)ncnc32)cc1` (stereo unspecified), for which the Potency entry was “inactive” and the cell number change is -20.7%.
Regarding `Cc1nc(-c2ccccc2)sc1-c1nc(-c2ccncc2)ncc1S(=O)(=O)c1ccccc1`, the Potency entry was “inactive” and the cell number change came out at 12.5%.
The like results for `CC(C)=CCN1CCN(Cc2cnc(N3CCOCC3)s2)CC1CCO` (stereo unspecified) were, in that order, 13 µM (active) and -26.5%.
As for `NC(=O)COc1c(-c2ccccc2)oc2ccccc2c1=O`, the Potency entry was “inactive” and the cell number change is 0.203%.
On to `O=C(CN1C(=O)NC2(CCCC2)C1=O)Nc1cc(Cl)ccc1Oc1ccccc1`, for which the Potency entry was “inactive” and the cell number change was 2.01%.
Taken in the same sequence, the figures for `CCCCCCCn1c(=N)n(CC(O)c2ccco2)c2ccccc21` (stereo unspecified) were “inactive” and -4.47%.
Regarding `CC(C)(C)c1ccc(-n2ncc3c2CCCC3NC(=O)CCCn2cncn2)cc1` (stereo unspecified), the Potency result was “inactive” and the cell number change came out at 14.9%.
Taken in the same sequence, the figures for `CCCN(CC1CC1)C(=O)COC(=O)c1oc2ccc(OCC)cc2c1C` were 4.61 µM (active) and 2.78%.
For `CC(C)CNC(=O)C1CC(=O)OC12CCCCC2` (stereo unspecified), the Potency entry was “inactive”.
With `COc1ccccc1NC(=O)c1ccc2snnc2c1`, the Potency result was “inactive” and the cell number change turned out to be 5.09%.
As for `CC1(C)CC2CC(C)(CN2C(=O)COC(=O)c2ccc(Cl)c(N)c2)C1` (stereo unspecified), the Potency entry is “inactive” and the cell number change turned out to be 7.11%.
Taken in the same sequence, the figures for `CN(C)CCn1c2ccccc2c2nc3ccc([N+](=O)[O-])cc3cc21` were 7.31 µM (active) and -46.5%.
In the case of `CN1CCN(CC(=O)c2cc(C(C)(C)C)c(O)c(C(C)(C)C)c2)CC1`, the Potency result was “inactive” and the cell number change worked out at 15.8%.
Taken in the same sequence, the figures for `CCC(=O)Nc1nc(C)c(-c2csc(Nc3cccc(O)c3)n2)s1` were 29.1 µM (active) and -27%.
In the case of `O/N=C1\CCC\C1=C/c1ccco1`, the Potency entry is “inactive” and the cell number change is 0.139%.
As to `O=C(CCc1nnc2n(CCc3ccccc3)c(=O)c3ccccc3n12)NCCCN1CCCCC1`, the Potency entry was “inactive” and the cell number change is -8.94%.
With `CCOC(=O)C(NC(=O)c1ccc(F)cc1)(Nc1nnc(C)s1)C(F)(F)F` (stereo unspecified), the Potency result is “inactive” and the cell number change was 2.37%.
For `Cc1onc(-c2ccccc2)c1CNS(=O)(=O)c1cccc(Br)c1`, the Potency result was “inactive” and the cell number change is 12%.
Taken in the same sequence, the figures for `COc1ccccc1C(=O)Nc1ccc(Br)cc1C` were “inactive” and 6.15%.
As for `Cc1cccc(NC(=O)CCS(=O)(=O)c2ccccc2)n1`, the Potency entry is “inactive” and the cell number change is 3.85%.
The like results for `CCOc1ccc(N2C(=O)Cc3ccccc3C2=O)cc1` were, in that order, 29.1 µM (active) and 0.833%.
